The text below walks through data of PubChem BioAssay (NCI).

Assay [1] in a line: NCI Yeast Anticancer Drug Screen. Data for the rad50 strain (AID 155).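 Also: 0% = growth of vehicle-only cultures of the same strain.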 Particulars: S. cerevisiae rad50 strain growth inhibition; at 50.0 µM; stronger effect = higher value. In outline: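 DNA repair mutant yeast, compound exposure, growth read-out; inhibition is taken relative to vehicle.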
Assay [2] in a line: NCI Yeast Anticancer Drug Screen. Data for the mec2-1 strain (AID 157). Particulars: S. cerevisiae mec2-1 strain, at 50.0 µM, stronger effect = higher value. In outline: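 Each compound was tested on mec2-1 yeast, a strain altered in DNA damage repair or cell cycle control. Growth inhibition is reported relative to vehicle.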
Assay [3] in a line: NCI Yeast Anticancer Drug Screen. Data for the sgs1 mgt1 strain (AID 161).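 Also: 0% = growth of cultures given vehicle only.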 Particulars: S. cerevisiae sgs1 mgt1 strain, at 50.0 µM, stronger effect = higher value. The essentials:
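Inhibition of yeast growth, normalised to vehicle-treated controls, is reported for a strain bearing genetic alterations in DNA damage repair.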

Assay [4] in a line: NCI Yeast Anticancer Drug Screen. Data for the cln2 rad14 strain (AID 165).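 Also: 0% = growth equal to vehicle treated cultures.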 Particulars: S. cerevisiae cln2 rad14 strain, at 50.0 µM, stronger effect = higher value. The essentials:
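Test compounds were added to cln2 rad14 yeast cultures; inhibition of growth was then determined by comparison with vehicle treatment.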

Assay [5] is described as follows: NCI Yeast Anticancer Drug Screen. Data for the bub3 strain (AID 167). Particulars: S. cerevisiae bub3 mutant strain, at 50.0 µM, stronger effect = higher value. The essentials: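 In this screen, a yeast mutant lacking normal mitotic checkpoint function is challenged with compound. Relative growth versus vehicle gives the inhibition value.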
Assay [6] in a line: NCI Yeast Anticancer Drug Screen. Data for the mlh1 rad18 strain (AID 175). The following applies: S. cerevisiae mlh1 rad18 strain growth inhibition; at 50.0 µM; stronger effect = higher value. The essentials: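 Inhibition values reflect reduced growth of mutant yeast versus vehicle-treated controls following compound exposure; the mutations affect DNA damage repair.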

Molecules are shown by their SMILES. Compounds without any hit were thinned out: in the full panel of roughly 79,000, 15% have a hit. Unmarked numbers belong to inactive results. Calls of active or inactive are those of the source. Rule as the data show it: active = growth inhibition above about 70%; inactive = the rest.

Consider `O=C1NC(=O)C2(CCOCC2)C(=O)N1`, for which the growth inhibition in assay [1] is -5.15%; in assay [2], 3.3%; in assay [3] it was -19.1%; in assay [4] it was -18.4%; in assay [5] it was -17.5%; in assay [6], 0.15%.

As to `C[C@]12CCC(=O)C[C@@H]1CC[C@@H]1[C@@H]2CC[C@]2(C)[C@@H]3OCCC[C@H]3C[C@@H]12`, the growth inhibition was 22.4% in assay [1]; -0.5% in assay [2]; 46.5% in assay [3]; 14.7% in assay [4]; 19.1% in assay [5]; 39.2% in assay [6].

On to `COc1cc(C)c(OP(=O)(OC)OC)cc1C`, for which the growth inhibition in assay [1] is 15.3%; in assay [2] it was 0.7%; in assay [3], 13.6%; in assay [4] it was 59.1%; in assay [5], 1.7%; in assay [6], -0.65%.

In the case of `c1ccc(P2c3ccccc3Oc3ccccc32)cc1`, the growth inhibition was 36.9% in assay [1]; 7.3% in assay [2]; 42.2% in assay [3]; 42.6% in assay [4]; 32.6% in assay [5]; 37% in assay [6].

Regarding `O=NN1CCN(N=O)CC1`, the growth inhibition is 4.9% in assay [1]; -0.6% in assay [2]; 6.3% in assay [3]; 8.95% in assay [4]; -0.6% in assay [5]; 28.1% in assay [6].

With `C=C1C(=O)OC2CC3(C)OC3C3OC3C3=CC(OC3=O)C12` (stereo unspecified), the growth inhibition is 18.9% in assay [1]; 34.7% in assay [2]; 57.1% in assay [3]; 29.6% in assay [4]; 41.4% in assay [5]; 38.1% in assay [6].

Turning to `O=C(O)Cc1ccc2c(c1)OCO2`, the growth inhibition was 20.9% in assay [1]; -0.35% in assay [2]; 28.1% in assay [3]; 12.2% in assay [4]; -11.3% in assay [5]; 23.6% in assay [6].

Take `CN(C(=O)COc1ccc([N+](=O)[O-])cc1Cl)c1ccc(S(=O)(=O)F)cc1`: the growth inhibition is 13.8% in assay [1]; -1.85% in assay [2]; -10.9% in assay [3]; -10.4% in assay [4]; 1.25% in assay [5]; 16.5% in assay [6].

As to `Cn1cnnc1[N+](=O)[O-]`, the growth inhibition in assay [1] is 1.75%; in assay [2], 5.85%; in assay [3], -11.4%; in assay [4] it was -1.1%; in assay [5], 3.25%; in assay [6], 15.7%.

As to `N#CCc1ccccc1CC#N`, the growth inhibition was 20.8% in assay [1]; -0.65% in assay [2]; 2.5% in assay [3]; -19.7% in assay [4]; 3.9% in assay [5]; 18.2% in assay [6].

`C=C[CH2][Sn]([Br])([c]1ccccc1)[c]1ccccc1`: the growth inhibition was 99.3% (active) in assay [1]; 99.2% (active) in assay [2]; 99.2% (active) in assay [3]; 98.8% (active) in assay [4]; 98.8% (active) in assay [5]; 99.3% (active) in assay [6].

For the molecule `C1CCN2CC3CONC3C2C1` (stereo unspecified), the growth inhibition in assay [1] is -11.3%; in assay [2] it was -7.5%; in assay [3], 2.05%; in assay [4] it was 13.7%; in assay [5], -6.2%; in assay [6], -3.05%.

On to `CN1CCc2cc3c(cc2[C@H]1[C@@H]1OC(=O)c2c1ccc1c2OCO1)OCO3`, for which the growth inhibition in assay [1] is -11.4%; in assay [2] it was -38.5%; in assay [3], -26%; in assay [4] it was -0.25%; in assay [5], -29.1%; in assay [6] it was -41%.

Regarding `O/N=C(/C(=N/O)c1ccccc1)c1ccccc1.O/N=C(/C(=N/O)c1ccccc1)c1ccccc1.[Ni]`, the growth inhibition in assay [1] was -10.2%; in assay [2] it was -6.5%; in assay [3], 5.05%; in assay [4] it was -21.8%; in assay [5] it was 2.15%; in assay [6], -14.8%.

On to `CNCC(C)c1ccccc1OC` (stereo unspecified), for which the growth inhibition in assay [1] is -9.6%; in assay [2], -6.7%; in assay [3] it was 2%; in assay [4], 26.4%; in assay [5], 13.3%; in assay [6], -5.9%.

As for `NC1C(=O)NC(=O)NC1=O`, the growth inhibition in assay [1] is 4.2%; in assay [2] it was 11.4%; in assay [3] it was 8.4%; in assay [4] it was 15.1%; in assay [5], 4.6%; in assay [6], 22.8%.

As to `C=C(C)[C@]12CC(C)C34OC(/C=C\C=C\CCCCCCCCC)(O[C@@H]1[C@@H]3[C@@H]1O[C@]1(CO)[C@@H](O)[C@]1(O)C(=O)C(C)=C[C@@H]41)O2` (stereo partly specified), the growth inhibition in assay [1] was 74.4% (active); in assay [2], 70% (active); in assay [3] it was 84.9% (active); in assay [4], 73% (active); in assay [5] it was 73.1% (active); in assay [6], 64.2%.

As for `c1ccc(C2(N3CCOCC3)CSC2)cc1`, the growth inhibition in assay [1] is -6.05%; in assay [2], -4.8%; in assay [3], 1.15%; in assay [4], -16.9%; in assay [5] it was -44.6%; in assay [6], -6.75%.

Regarding `N#C[S-].N#C[S-].[Ni+2].c1ccc([PH+](c2ccccc2)c2ccccc2)cc1.c1ccc([PH+](c2ccccc2)c2ccccc2)cc1`, the growth inhibition in assay [1] is 35.5%; in assay [2] it was 33.7%; in assay [3], 50%; in assay [4] it was 14.3%; in assay [5], 34.2%; in assay [6], 63%.

Regarding `CC1(C)N=C(N/N=C/c2ccccc2)SP1(=O)NNc1ncccn1` (stereo unspecified), the growth inhibition in assay [1] was -7.85%; in assay [2] it was 0.95%; in assay [3], -20.1%; in assay [4], 2.35%; in assay [5], 3.55%; in assay [6], 1.25%.

For the molecule `OC(CN1CC1)C(O)CN1CC1` (stereo unspecified), the growth inhibition was -16.4% in assay [1]; -26.2% in assay [2]; -34% in assay [3]; 8.15% in assay [4]; -44.8% in assay [5]; -14.2% in assay [6].

As to `COc1cc2c(cc1O)CNCC2c1ccc(O)c(C)c1` (stereo unspecified), the growth inhibition in assay [1] is -10.8%; in assay [2] it was -14.6%; in assay [3], 9.55%; in assay [4], -13.8%; in assay [5], -11.4%; in assay [6], -4.7%.

`C[C@]12CC[C@H]3[C@@H](CCC4=C[C@@H](OC5OCC(OC6OC(CO)C(O)C(O)C6O)C(O)C5O)CC[C@@]43C=O)[C@@]1(O)CCC2C1=CC(=O)OC1` (stereo partly specified): the growth inhibition in assay [1] was -31.8%; in assay [2], -20.4%; in assay [3] it was -29.6%; in assay [4] it was -4.1%; in assay [5], -16.7%; in assay [6], 2.2%.

Consider `COc1cc(OC)c(SC)cc1CC(C)N` (stereo unspecified), for which the growth inhibition in assay [1] is -19.2%; in assay [2], -0.95%; in assay [3] it was -3.2%; in assay [4] it was -16.1%; in assay [5], 21.3%; in assay [6], -3.05%.

In the case of `C[Se]c1ncnc2c1c(C#N)cn2C1OC(CO)C(O)C1O` (stereo unspecified), the growth inhibition in assay [1] is 0.75%; in assay [2] it was 14.3%; in assay [3] it was -3.3%; in assay [4], -13.5%; in assay [5], 1.45%; in assay [6], 2.65%.

As for `CCOP(=O)(Cc1ccc(Cl)cc1)OCC`, the growth inhibition in assay [1] was 33.8%; in assay [2], 7.9%; in assay [3], 17.6%; in assay [4], 21.4%; in assay [5], 15.2%; in assay [6], 8.05%.

Consider `C=C1C(=O)OC2CCN3CC=C(COC(=O)C(C)(O)C4(CO4)C1C)C23` (stereo unspecified), for which the growth inhibition in assay [1] was 11.1%; in assay [2], 0.95%; in assay [3] it was -20.9%; in assay [4], -12.8%; in assay [5], -35.5%; in assay [6], -59.5%.

On to `Clc1cccc2ccccc12`, for which the growth inhibition in assay [1] is 7.8%; in assay [2] it was -12.2%; in assay [3], 0.1%; in assay [4] it was 14.1%; in assay [5], 3.4%; in assay [6] it was 16.1%.

On to `COc1cc2c(cc1OC)C13CCN4CC5=CCOC6CC(=O)N2C1C6C5CC43O` (stereo unspecified), for which the growth inhibition was -13.9% in assay [1]; -30.9% in assay [2]; -8.05% in assay [3]; 8.55% in assay [4]; -4.2% in assay [5]; -47.4% in assay [6].

For the molecule `O=C(Cc1nc2ccccc2c(=O)n1-c1c(Cl)cccc1Cl)c1ccncc1`, the growth inhibition in assay [1] was 2.45%; in assay [2] it was 7.95%; in assay [3], 7.1%; in assay [4], -25.6%; in assay [5], -2.95%; in assay [6] it was 18.9%.

Turning to `N#CCc1ccc(CC#N)cc1`, the growth inhibition in assay [1] is 14.1%; in assay [2] it was -10.6%; in assay [3], -2.8%; in assay [4], 16.6%; in assay [5], -5.1%; in assay [6], 1.45%.

Consider `O=Cc1ccccc1O.[La]`, for which the growth inhibition in assay [1] was -7.9%; in assay [2] it was -28.1%; in assay [3], 14.1%; in assay [4] it was -5.45%; in assay [5], -7.7%; in assay [6], 2.15%.

Turning to `CC(=O)OC1OC(CS[As](C)C)C(OC(C)=O)C(OC(C)=O)C1OC(C)=O` (stereo unspecified), the growth inhibition was 58.6% in assay [1]; -3.05% in assay [2]; 54.8% in assay [3]; 28.7% in assay [4]; 17.6% in assay [5]; 52.5% in assay [6].

As to `O=C1CN=C(c2ccccc2)c2ccncc2N1`, the growth inhibition was 4.15% in assay [1]; 4.5% in assay [2]; 12.6% in assay [3]; 19.1% in assay [4]; 5.35% in assay [5]; 28.6% in assay [6].

In the case of `Cc1ccc(OP(=O)(Oc2ccc(C)cc2)Oc2ccc(C)cc2)cc1.Cc1ccc(OP(=O)(Oc2ccc(C)cc2)Oc2ccc(C)cc2)cc1.Cc1ccc(OP(=O)(Oc2ccc(C)cc2)Oc2ccc(C)cc2)cc1.Cc1ccc(OP(=O)(Oc2ccc(C)cc2)Oc2ccc(C)cc2)cc1.[O-][Cl+3]([O-])([O-])O.[Zn+2]`, the growth inhibition was 3.45% in assay [1]; 9.9% in assay [2]; 0.55% in assay [3]; 6.45% in assay [4]; 5.1% in assay [5]; -21.9% in assay [6].

Consider `NC(Cc1cccc(NP(=S)(NCCO)N2CC2)c1)C(=O)O` (stereo unspecified), for which the growth inhibition is -4.95% in assay [1]; 15.1% in assay [2]; 12.8% in assay [3]; -10.9% in assay [4]; 13.1% in assay [5]; 4.35% in assay [6].
